In PubChem BioAssay (NCI) one finds growth data, which are given here for 34 compounds.

The panel holds about 83,000 compounds, 20% with a hit somewhere; the sample as a whole holds those more often.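 Single-concentration screen, 48 h exposure, 96-well plates. Endpoint: percent growth. Below 10 = active.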 Values without a mark were called inactive. Active and inactive are the calls of the source.

The subject of the first test is 786-0 renal. The test is described as follows: NCI-60 one-dose screen, 48 h (100 = growth as untreated, 0 = no growth, -100 = all killed). The settings on record: 10 µM unless noted.
For `Cc1sc2c(c1C)C(c1ccc(Cl)cc1)=N[C@@H](CC(=O)NCCCCCNC(=O)COc1ccc(C3CCC(=O)NC3=O)cc1)c1nnc(C)n1-2` (some centres undefined), the growth is 26.5%.
On to `N/C(=N\c1nc2ccccc2s1)NC(=O)Nc1ccc(Cl)cc1Cl`, for which the growth was -78.6% (active).
The same measure, in the same setting: for `CC1=C(C#N)C2=NNCC(c3ccccc3)=NN2C(c2ccccc2)=C1` the value was 98.2%.

A further test deals with COLO 205 colon. The test is described as above. To be noted: 10 µM unless noted.
For `CCCSc1nc(Nc2ccc(S(N)(=O)=O)cc2)c(C#N)c(-c2ccc(Cl)cc2)n1`, the growth is 46.8%.
Same read-out and setting: in the case of `CCCCSc1nc(Nc2ccc(S(N)(=O)=O)cc2)c(C#N)c(-c2ccc(Cl)cc2)n1` it was 55.2%.
Regarding `Cn1cc(-c2cc3nc(-c4cn(C)c5ncccc45)cc(N)n3n2)c2ccccc21`, the growth is 3.03% (active).
Same read-out and setting: in the case of `Cc1ccc(C2=NN(c3nc(-c4cc5ccccc5oc4=O)cs3)C(c3ccc(C)cc3)C2)cc1` (centres undefined) it was 111%; in that of `Cc1ccc2c(c1)nc(-c1ccccc1)n2CC(=O)N=Nc1c(O)[nH]c2ccc(Br)cc12`, -63% (active).
The same measure, in the same setting: in the case of `O=C(Cn1nc(-c2ccccc2)ccc1=O)N/N=C/c1ccc(N2CCOCC2)cc1` it was 113%; in that of `O=C(NN1C(=O)/C(=C/C=C/c2ccc([N+](=O)[O-])o2)SC1=S)c1ccc(Cl)cc1`, -94.8% (active); in that of `CCCCSc1nc(Nc2ccc(S(N)(=O)=O)cc2)c(C#N)c(-c2cc(OC)c(OC)c(OC)c2)n1`, 39.8%.
On the same count and under the same terms, in the case of `COc1cc2c3c(n(CCCN4CCC[C@@H]4CO)c(=O)c2cc1OC)-c1cc2c(cc1C3=O)OCO2` it was -68.3% (active); in that of `Cn1cc(-c2cc(N)n3nc(-c4cn(C)c5ncc(Br)cc45)cc3n2)c2cc(Br)cnc21`, 12.3%.
In the case of `Cn1cc(-c2cc(N)n3nc(-c4c[nH]c5ccccc45)cc3n2)c2cccnc21`, the growth was 40.2%.
Regarding `CN(C)c1nc(NCCNS(=O)(=O)c2ccc(C3=Nc4c(N)nc(N)nc4NC(c4ccccc4)C3)cc2)nc(Nc2ccc(F)cc2)n1` (centres undefined), the growth is 44%.
On the same count and under the same terms, in the case of `COc1ccc(-c2ccc(SCC(=O)NCCc3ccc(S(N)(=O)=O)cc3)nn2)cc1` it was 95.4%; in that of `O=C(CCN1C(=O)/C(=C/c2ccc(F)cc2)SC1=S)N1CCOCC1`, 75%.
Still for that read-out and setting: for `Cc1cc2nc3c4ccccc4n(CC4=NCCN4)c3nc2cc1C` the value was 43.8%; for `Cc1ccc(C(=O)NN2C(=O)/C(=C/C=C/c3ccc([N+](=O)[O-])o3)SC2=S)cc1`, -83.9% (active); for `Cc1cc2nc3c([nH]c2cc1C)c1ccc(=O)cc1n3CCN(C)C`, 10.8%.
With `N/C(=N\c1nc2ccccc2s1)NC(=O)Nc1c(Cl)cccc1Cl`, the growth is 46.2%.
In the case of `Brc1ccc(-c2n(Cc3ccc4ccccc4c3)c(-c3ccccc3)c(-c3ccccc3)[n+]2Cc2ccc3ccccc3c2)cc1`, the growth was -78.2% (active).
Same read-out and setting: in the case of `C=C1CC[C@@H]2[C@]3(C)COC(c4cn[nH]c4-c4ccc(Br)cc4)O[C@@H]3CC[C@@]2(C)[C@@H]1C/C=C1/C(=O)OCC1O` (some centres undefined) it was -54.6% (active); in that of `COc1ccc(-c2nc3cc(C)ccc3n2CC(=O)N=Nc2c(O)[nH]c3ccc(Br)cc23)cc1`, -47.2% (active).
Same read-out and setting: for `CC12CC[C@@H]3[C@]4(C)COC(c5cn[nH]c5-c5cccc(Br)c5)O[C@@H]4CC[C@@]3(C)[C@@H]1CC(C1=CCOC1=O)O2` (some centres undefined) the value was 10.5%.
In the case of `COc1c(F)ccc(C(=O)Nc2ccc3nc(NC(=O)C4CCCN(S(=O)(=O)c5ccc(C#N)cc5)C4)sc3c2)c1F` (centres undefined), the growth was 96.9%.
The same measure, in the same setting: for `COc1ccc2c(c1)c(-c1cc3nc(-c4cn(C)c5ncccc45)cc(N)n3n1)cn2C` the value was -74.1% (active).
The same measure, in the same setting: in the case of `CC(=O)c1cc(C(=O)c2ccccc2)n2c1ccc1ccccc12` it was 110%.
The same measure, in the same setting: in the case of `COc1ccc2[nH]c(=O)c(CSc3nccc(-c4ccc(OC)c(OC)c4)n3)cc2c1` it was 36.5%.
Take `COc1ccc(NC(=O)Cn2c3c(sc2=O)[C@H]2[C@@H](O)[C@@H](O)[C@H](O)[C@@H]2CS3)cc1`: the growth is 117%.
Same read-out and setting: in the case of `C=C1CCC2C3(C)COC(c4cccs4)OC3CCC2(C)C1CC(Sc1ccccc1)C1=CCOC1=O` (centres undefined) it was 115%.
Same read-out and setting: for `CC1CN(c2oc(-c3ccc([N+](=O)[O-])cc3)nc2C#N)CC(C)O1` (centres undefined) the value was 109%; for `Cc1occc1C(=O)NN1C(=O)/C(=C/C=C/c2ccc([N+](=O)[O-])o2)SC1=S`, -75.3% (active).
Still for that read-out and setting: in the case of `N=C1N=C(SCc2nc3ccccc3[nH]2)NC(=O)/C1=C/c1ccc(Cl)cc1` it was 110%.
